Screening results from PubChem BioAssay.
PAFAH1B2 FP inh – PAFAH1B2 enzyme inhibitors, primary screen, biochemical, fluorescence polarization, human. Platelet-activating factor acetylhydrolase IB subunit alpha2 (Homo sapiens), P68402. recombinant PAFAH1B2, FP-rhodamine activity probe. hit rate 1.2% among 340,000. AID 492953, 2010. inhibition, % at 3.39 µM;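 active = inhibition above the mean of all tested compounds plus 3 SD, cut at about 24% in these data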
HTRA1 inhibitor – HTRA1 serine protease inhibitors, primary screen, biochemical, fluorescence polarization, HTS; recombinant HTRA1, FP-rhodamine activity-based probe; inhibition, % at 5.96 µM; hit rate 0.5% among 340,000; AID 504803, 2011; in the data active = inhibition above about 36%
PAFAH2 FP inh – PAFAH2 enzyme inhibitors, primary screen, biochemical, fluorescence polarization, human; recombinant PAFAH2, FP-rhodamine activity probe; inhibition, % at 3.39 µM; hit rate 0.99% among 340,000;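 active = inhibition above the mean over all tested compounds plus 3 SD, cut at about 30% in these data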;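 also: inhibitors block probe labeling of enzyme so polarization drops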
PAFAH1B3 FP inh – PAFAH1B3 enzyme inhibitors, primary screen, biochemical, fluorescence polarization, human. Platelet-activating factor acetylhydrolase IB subunit alpha1 (Homo sapiens), Q15102. recombinant PAFAH1B3, FP-rhodamine probe. inhibition, % at 3.39 µM. hit rate 0.28% among 340,000. AID 492972, 2010;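 active = inhibition above the screen-wide average of all tested compounds plus 3 SD, cut at about 25% in these data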
DAGLB inh – DAGLB lipase inhibitors, primary screen, biochemical, fluorescence, HTS; Diacylglycerol lipase-beta (Homo sapiens), Q8NCG7; HEK293T DAGLB membrane lysate, EnzChek fluorogenic substrate; inhibition, % at 5.17 µM; hit rate 0.059% among 340,000; in the data active = inhibition above about 34%
pPAFAH FP inh – pPAFAH enzyme inhibitors, primary screen, biochemical, fluorescence polarization, human; Platelet-activating factor acetylhydrolase (Homo sapiens), Q13093; recombinant pPAFAH, FP-rhodamine probe fluorescence polarization; inhibition, % at 3.39 µM; hit rate 1.5% among 330,000; AID 463082, 2010;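 active = inhibition above the mean inhibition across the screen plus 3 SD, cut at about 25% in these data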;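 also: inhibitors block binding of the rhodamine activity-based probe so polarization drops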
Target sequence (Q13093 whole entry, looked up): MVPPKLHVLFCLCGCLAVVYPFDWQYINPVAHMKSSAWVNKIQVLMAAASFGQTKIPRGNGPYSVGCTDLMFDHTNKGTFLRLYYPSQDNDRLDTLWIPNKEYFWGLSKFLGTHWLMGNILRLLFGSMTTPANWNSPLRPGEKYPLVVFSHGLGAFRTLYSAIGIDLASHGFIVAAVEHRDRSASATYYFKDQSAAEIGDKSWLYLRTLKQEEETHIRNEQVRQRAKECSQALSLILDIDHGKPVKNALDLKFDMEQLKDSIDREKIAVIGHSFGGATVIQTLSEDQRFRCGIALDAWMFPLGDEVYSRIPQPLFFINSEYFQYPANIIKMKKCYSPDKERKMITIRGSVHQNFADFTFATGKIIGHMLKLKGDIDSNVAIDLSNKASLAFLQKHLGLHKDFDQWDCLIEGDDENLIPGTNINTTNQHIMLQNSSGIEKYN
Of the large screens only hits and unclear results are named; the others gave an inactive call. Rows were chosen to be rich in hits. Some 2.8% of all compounds tested hit in one or more screens of this group.

CC1=CCC(C(=O)O)C(C(=O)Nc2ccc(-c3nc4ccc(C)cc4s3)cc2)C1 (stereo not drawn)	pPAFAH FP inh 34
COc1ccc(C(=O)NCCC2=CCCCC2)cc1S(=O)(=O)N1CCOCC1	none
O=C(O)C(Cc1c[nH]c2ccccc12)NS(=O)(=O)c1ccccc1 (stereo not drawn)	PAFAH1B2 FP inh 24
O=C(CN(Cc1ccco1)Cc1cccs1)N1CCN(S(=O)(=O)c2cccc(F)c2)CC1	PAFAH1B2 FP inh 26
COc1cc(/C=C(\C#N)c2nc3ccccc3s2)cc([N+](=O)[O-])c1O	PAFAH1B2 FP inh 28.8, PAFAH2 FP inh 54.7, PAFAH1B3 FP inh 42.3 (no result: pPAFAH FP inh)
O=C(COC(=O)c1cccc(OC(F)F)c1)NCC1CCCO1 (stereo not drawn)	none
O=C(COc1ccccc1[N+](=O)[O-])OCC(=O)c1ccc(Br)s1	pPAFAH FP inh 26
O=C(C[n+]1ccc2ccccc2c1)c1cccc2ccccc12	none
CCOC(=O)c1cc(-c2cccs2)nc2onc(C)c12	none
O=C(CC1CC2CCC1C2)Nc1nc(-c2ccccn2)cs1 (stereo not drawn)	PAFAH1B2 FP inh 54.6
COc1ccccc1C(=O)NNC(=S)NC(=O)c1cccs1	none
COc1ccc(Nc2ccccc2N)cc1	none
CN(CCOc1ccc(Cl)cc1)C(=O)c1cc(-c2ccco2)nc2ccccc12	pPAFAH FP inh 26
COc1ccc(NC(=O)NCCC2=CCCCC2)cc1	none
N#CCC(=O)Nc1ccc(C(=O)OCC(=O)Nc2ccc3ccccc3c2)cc1	pPAFAH FP inh 32.6
Oc1c(C(Nc2ccccn2)c2cccnc2)cc(Cl)c2cccnc12 (stereo not drawn)	none
CN(CCCNC(=O)CCC(=O)N1CCOc2ccc(Cl)cc21)Cc1ccccc1	none
CC1C/C(=C/c2ccco2)C(=O)/C(=C/c2ccco2)C1 (stereo not drawn)	pPAFAH FP inh 48 (no result: PAFAH1B2 FP inh, HTRA1 inhibitor, PAFAH2 FP inh, PAFAH1B3 FP inh, DAGLB inh)
O=C(OCC(=O)N1CCOCC1)c1ccc2[nH]c3c(c2c1)CCCC3	none
COc1cc([N+](=O)[O-])ccc1NC(=O)COC(=O)C=C(C)C	none
CCN(CCO)c1nc(SC)nc2c1sc1nc(-c3ccco3)c3c(c12)CCC3	pPAFAH FP inh 32
COc1ccc(NS(=O)(=O)c2cccc(C(=O)N3CCCCCCC3)c2)cc1	pPAFAH FP inh 34
O=C1CSC(c2cccc([N+](=O)[O-])c2)N1c1c(F)cccc1F (stereo not drawn)	none
O=C(COc1ccc(F)cc1Cl)Nc1cccc(S(=O)(=O)N2CCCC2)c1	none
COc1ccc(NC(=O)CC2Nc3cc(C)c(C)cc3NC2=O)c([N+](=O)[O-])c1 (stereo not drawn)	pPAFAH FP inh 25.5
Cc1ccc(CNC(=O)CSc2nnc(CNC(=O)c3ccccc3)o2)cc1	none
Cc1cccc(NC(=S)NNC(=O)c2csc3c2CCC(C)C3)c1 (stereo not drawn)	pPAFAH FP inh 27.2
CC1CCN(S(=O)(=O)c2cnc(Cl)c(Br)c2)CC1	PAFAH1B2 FP inh 25.6
O=C(COC(=O)CCc1ccccc1)Nc1ncc(Cl)cc1Cl	pPAFAH FP inh 25.9
O=Cc1ccc(C(=O)OCC(=O)Nc2ccc(F)cc2F)cc1	PAFAH2 FP inh 46.6
COc1cc(C(Nc2ccc(S(=O)(=O)NCC3CCCO3)cc2)C(=O)NC(C)(C)C)cc(OC)c1OC (stereo not drawn)	none
COC(CNC(=O)CNC(=S)N(CCCN1CCOCC1)Cc1cccs1)OC	none
Cc1cc(NCC(=O)Nc2ccc(C)c(S(=O)(=O)N3CCOCC3)c2)ccc1Br	none (no result: PAFAH1B2 FP inh, PAFAH2 FP inh, PAFAH1B3 FP inh, pPAFAH FP inh)
Cc1ccc(C)c(SCC(=O)OCC(=O)NCc2ccccc2)c1	pPAFAH FP inh 25.1
Cc1ccc(-c2nc(C)sc2CC(=O)OCC(=O)Nc2cccc([N+](=O)[O-])c2)cc1	none
CCN(CC)S(=O)(=O)c1ccc(O)c(C(=O)OCC(=O)NC2CCCC2)c1	none
Cc1cc(=O)[nH]c(SCC(=O)Nc2ccc(F)cc2)c1C#N	none (no result: PAFAH1B2 FP inh, HTRA1 inhibitor, PAFAH2 FP inh, PAFAH1B3 FP inh, DAGLB inh)
O=C(COC(=O)c1sc2cc(F)ccc2c1Cl)Nc1ncc(Cl)cc1Cl	pPAFAH FP inh 31.3
O=C(Cc1ccc(S(=O)(=O)N2CCOCC2)s1)Nc1ccc2c(c1)CCC2	none
